The list is not random: actives were taken first. Their share in the collection is about 21%.
Shiga inhibitor: blocks Shiga toxin action in Vero cells | inhibition, % at 38.7 µM | 290,000 compounds, 9.2% hits | AID 2315 | Vero cells, Shiga toxin protein synthesis inhibition reporter; in the data active = inhibition mostly above about 28%, no sharp cut-off; inactive = mostly below about 43%; also: 0% is about no effect
Pf growth 48h: P. falciparum growth inhibition at 48 hours (one generation). P. falciparum luciferase growth in erythrocytes, 48 h. Potency, µM (doses to about 28.7 µM), for inactives: at the top dose activity change, negative = inhibition, actives largely listed as inhibitors. 310,000 compounds, 5.9% hits. AID 504832; also: potency is read from the fitted curve at half-maximal effect; % is scaled to controls: 0 for no effect and ±100 for the full control effect
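Parasite viability was followed by luminescence of a genomically integrated firefly luciferase. Cultures held 0.1% parasitemia at 2% hematocrit (final), incubated under 5% CO2 at 37 C.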
Pf growth 96h: P. falciparum growth inhibition at 96 hour, primary screen for plastid delayed-death inhibitors | 320,000 compounds, 6.9% hits | Potency, µM (highest dose often 28.7 µM), for inactives: at the top dose activity change, negative = inhibition, hits mostly inhibitors | P. falciparum luciferase reporter growth, 96 h; also: potency is read from the fitted curve at half-maximal effect; % is scaled to controls: 0 for no effect and ±100 for the full control effect
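P. falciparum expressing integrated firefly luciferase grown in erythrocytes (2% hematocrit, 0.05% parasitemia final) with compounds for 96 hours at 37 C, 5% CO2. Growth inhibition read as loss of luminescence after adding luciferase detection reagent.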
CHX counter: affects cycloheximide protein synthesis inhibition readout, counter-screen. cell reporter, cycloheximide protein synthesis inhibition counterscreen. max response, %. 300,000 compounds, 12% hits; in the data active = max response mostly above about 13%, no sharp cut-off; inactive = mostly below about 14%; also: read at 38.3 µM for the half of the compounds with a filed dose; 0% is about no effect
HCMV antiviral: inhibitors of human cytomegalovirus; HFF cells, HCMV-luciferase reporter, 72 h; active compounds read low; activity change, negative = inhibition, % at 57.5 µM; 410,000 compounds, 4.5% hits; AID 1259415; in the data active = activity change below about -60%; inconclusive = no clear call, values can overlap the other calls; inactive = above about -39%; also: % is scaled to controls: 0 for no effect and ±100 for the full control effect
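Two-dose cell screen: HFF monolayers treated with compounds and infected with luciferase-expressing HCMV at 1 PFU/cell, 72 h at 37C, then lysed for luciferase measurement.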
HCV inhibitor: HCV inhibition | Huh7.5.1 HCVcc-Cre infection, luciferase reporter, 44 h | Potency, µM (highest dose often 41.8 µM), inactives show at the top dose activity change, negative = inhibition, usual class: inhibitors | 340,000 compounds, 3.4% hits | AID 651820; also: potency is read from the fitted curve at half-maximal effect; % is scaled to controls: 0 for no effect and ±100 for the full control effect
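Luciferase read-out (15 sec integration) after a 15 min room-temperature substrate step quantifies HCVcc-Cre infection. Cells, 1,000 per well, had compound added 4 h post-plating, then virus at ~0.5 moi, and were cultured 44 h.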
Active calls of the source: *; i = inactive; ? = inconclusive; . = no result given; ! = not confirmed by another sample; [ ] = another dose, or the depositor's remark. Unless noted, calls follow the shape of the dose curve; as a rule, active = well fitted inhibition curve with a large enough effect; inconclusive = small, poorly fitted or top-dose-only effect, or another doubt; inactive = no such curve, though single readings can be large or run the other way.

SMILES | Shiga inhibitor | Pf growth 48h | Pf growth 96h | CHX counter | HCMV antiviral | HCV inhibitor
COC(=O)[C@]1(Cc2ccccc2)N[C@H](CN(C)C(=O)Nc2ccc(C(F)(F)F)cc2)[C@@H]2C(=O)N(Cc3ccccc3)C(=O)[C@@H]21 | . | . | . | . | -11 | 13µM*
COc1ccc(/C=C/C(=O)NCCCNC(=O)/C=C/c2ccc(OC)c(OC)c2)cc1OC | . | . | . | . | 68 | ?
COc1ccc2oc(=O)c(C(=O)Nc3ccccc3O)cc2c1 | 46 | 59% | 60% | 36* | 37 | 6%
Cc1cccc(C(=O)Nc2ccc(N3CCN(c4ccc(C(F)(F)F)cn4)CC3)nc2)c1 | -3 | ? | -9% | -2 | -32 | 16%
CCCc1cc(=O)[nH]c(SCC(=O)c2ccc3c(c2)NC(=O)CO3)n1 | 11 | 34% | 27% | 0 | 18 | -6%
CCCCc1ccc(NC(=S)NCCc2ccc(F)cc2)cc1 | 4 | -1%[5.75 µM] | 11% | 1 | 2 | -19%
COc1ccc2cc(S(=O)(=O)c3ccccc3)c(=O)oc2c1 | -11 | -3% | 16% | -2 | -22 | 4%
c1ccc(CCc2nc(-c3cccnc3)no2)cc1 | 53* | 42% | ? | 22* | 10 | 11µM*
COc1cc(C(=O)Nc2c(C)cc(C)cc2C)c(Br)c(OC)c1OC | -8 | -5% | 64% | -1 | ? | 1%
CO/N=C(/C(=O)N[C@@H]1C(=O)N2C(C(=O)O)=C(CSC(=O)c3ccco3)CSC12)c1csc(N)n1 (some centres not stated) | . | ? | 13µM* | . | . | .
CC(C)OCCCNC(=O)CCCn1c(SCC(=O)c2ccc(Br)cc2)nc2c(sc3ccccc32)c1=O | . | . | . | . | -24 | .
O=C(O)CC/C(=C\c1cc([N+](=O)[O-])ccc1Cl)c1nc2ccccc2s1 | -7 | -14% | 3% | -3 | 6 | -10%
COc1ccccc1CNS(=O)(=O)c1c(C(=O)N2CCC(C)CC2)c(C)n(C)c1C | . | . | . | . | -28 | .
CCOC(=O)C1=C(CSc2nc3ccccc3s2)NC(=O)NC1c1cccc([N+](=O)[O-])c1 (configuration not stated) | 19 | 5.9µM* | ? | 7 | -1 | 7%
O=C(Cn1cnc2ccccc2c1=O)Nc1nc2ccccc2s1 | 15 | 30% | 32% | -2 | 5 | 16%
Cc1ccc2ccc(C(Nc3ccccc3)c3ccc(F)cc3)c(O)c2n1 (configuration not stated) | . | . | . | . | -61* | .
CN(C)c1ccc(N/C=C/C(=O)c2ccco2)cc1 | 91* | . | ? | 49* | 50 | -13%
CCN(CC)CCNc1nc(-c2ccc(OC)cc2)c(-c2ccc(OC)cc2)s1 | 5 | ? | ? | -1 | -39 | ?
O=C(CSc1nc2ccc([N+](=O)[O-])cc2[nH]1)NC1CCCCCC1 | -2 | 23% | ? | 0 | 13 | 14µM*
FC(F)Sc1ccc(NC(=S)NC2CCCC2)cc1 | 64* | 86% | 25% | 38* | -28 | -1%
CCOc1ccc2nc(N3CCC(C(=O)Nc4c(C)cccc4C)CC3)sc2c1 | . | . | . | . | 6 | .
Cc1nc(C)c(C(=O)N/N=C/c2cc(Br)ccc2O)s1 | -10 | 2.3µM* | 5.2µM* | -2 | -99* | ?
CCCC(=O)Nc1cccc(-c2nc3cc(C)c(C)cc3o2)c1 | 84* | 256% | 370% | 39* | 133 | ?
CC1CCC(C(C)C)C(OCC(O)CN2CCCC(C)C2)C1 (configuration not stated) | 12 | ? | 13µM* | 1 | ? | ?
CCOC(=O)CCc1c(C)nc2cc(-c3ccccc3OC)[nH]n2c1=O | 6 | ? | ? | -3 | -8 | 5%
SMILES | Shiga inhibitor | Pf growth 48h | Pf growth 96h | CHX counter | HCMV antiviral | HCV inhibitor
O=C(Nc1ccccc1)/C(=C\c1cccs1)NC(=O)c1ccccc1 | -3 | 20% | 1.5µM* | 3 | -21 | 0%
Cc1ccc(/C=N/n2cnc3sc(-c4ccccc4)cc3c2=O)o1 | 47* | . | 85% | 24* | 54 | -26%
Cc1ccc(Cl)cc1NC1=C/C(=N\S(=O)(=O)c2cccs2)c2ccccc2C1=O | -10 | . | 0.15µM* | -1 | -99* | 10µM*
CCS(=O)(=O)c1nc(S(=O)(=O)c2ccc(C)cc2)c(N2CCC(C)CC2)s1 | 2 | ? | -27% | -1 | ? | ?
Cc1cc(=O)oc2cc(OCC(=O)N(C)C3CCS(=O)(=O)C3)c(Cl)cc12 (configuration not stated) | 17 | 6% | 15% | 10 | 3 | 14%
CC(C)=CCC[C@](C)(O)C1CC=C(C)CC1 (some centres not stated) | . | -12% | 0% | . | . | .
CCOc1ccc(CC(=O)NCCc2csc(-c3ccc(C)cc3)n2)cc1 | . | . | . | . | -38 | .
[O-]/[N+](=C\c1ccc(F)cc1)c1ccccc1 | 6 | 33% | . | 18* | ? | 16%
CCc1ccc(S(=O)(=O)c2nnn3c2nc(NCc2ccccc2)c2cc(Cl)ccc23)cc1 | . | . | . | . | -1 | .
Cc1ccc(NC(=O)NCC2CCN(Cc3cccc(Cl)c3)CC2)cc1Cl | -5 | ? | ? | -3 | -92*! | -24%
O=[N+]([O-])c1ccccc1/C=N/OCc1ccccc1 | 104* | 106% | 108% | 31* | -7 | -9%
CSCC[C@H](N)C(=O)N[C@@H](CCCN=C(N)N)C(=O)N[C@@H](Cc1ccccc1)C(=O)N[C@@H](Cc1ccccc1)C(=O)N[C@H](C(=O)O)C(C)C | -10 | . | . | -9 | . | .
CC(C)(C)c1ccc(Cn2c(=O)cnc3ccccc32)cc1 | 90* | ? | ? | 38* | -81* | ?
Cc1ccc(NC(=O)CCNC(=O)c2ccc(Br)cc2)cc1S(=O)(=O)N1CCCCCC1 | . | 2% | -2% | . | -34 | ?
Cc1cc(S(=O)(=O)N2CCCC(C)C2)ccc1-n1cnnn1 (configuration not stated) | -5 | -5% | 16% | -4 | 1 | 12%
CSc1nc(C)c(C(=O)C[n+]2ccccc2C)cc1C#N | 9 | 15µM* | ? | -2 | ? | ?
COc1ccc(-c2csc(C(O)c3ccc(F)cc3)n2)cc1 (configuration not stated) | . | . | . | . | 8 | .
COc1ccccc1C(=O)NNC(=O)c1ccc(F)cc1 | 65* | 133% | -24% | 57* | 187 | 19%
CC(C)OC(=O)CSc1nc2c(cc1C#N)CCCCC2 | 9 | 94% | ? | 14 | -25 | 6%
c1cc2c3c(cccc3c1)NC1(CCCC1)N2 | . | . | . | . | 25 | -12%
O=C(c1ccccc1)C12COc3ccccc3C1ON=C2c1ccccc1 (configuration not stated) | . | . | . | . | -16 | .
CC(C)(C)N1C(=O)c2ccc(C(=O)Nc3ccc(O)cc3)cc2C1=O | 46* | 26% | i | 23* | ? | ?
COC(=O)c1ccc(NC(=O)c2ccccc2C(=O)Nc2ccc(C(=O)OC)cc2)cc1 | . | . | . | . | ? | -7%
